Source: PubChem BioAssay
Shown are actives, neighbours in structure and some others; about 14% of the full set was active somewhere.
NS1 function inh: qHTS Assay for Inhibitors of Influenza NS1 Protein Function; Potency, µM (highest dose often 46.1 µM), without a hit: at the highest dose activity, positive = more growth; 0.4% of 270,000 active; calls by dose curve; note: potency is the fitted concentration of half-maximal effect; actives are rising curves; nearly all actives have a fitted effect of over 50% in size
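Compounds were scored for reversing the slow growth caused by influenza A NS1 in S. cerevisiae, measured by optical density at 600 nm. Assay medium contained 2% galactose at pH 6.0; NS1-free yeast of the same strain were the positive control.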
Giardia FBPA inh: qHTS Assay for Inhibitors of Fructose-1,6-bisphosphate Aldolase from Giardia Lamblia | A8B2U2 | purified Giardia FBPA | Potency, µM (highest dose often 59.6 µM), for inactives: at the highest dose activity, negative = inhibition, actives largely listed as inhibitors | 0.71% of 290,000 active | AID 2451, 2010; note: potency is the fitted concentration of half-maximal effect; % is set by controls: 0 for no effect and ±100 for the full control effect; nearly all actives have a fitted effect of over 55% in size
Target sequence (A8B2U2 whole entry, looked up): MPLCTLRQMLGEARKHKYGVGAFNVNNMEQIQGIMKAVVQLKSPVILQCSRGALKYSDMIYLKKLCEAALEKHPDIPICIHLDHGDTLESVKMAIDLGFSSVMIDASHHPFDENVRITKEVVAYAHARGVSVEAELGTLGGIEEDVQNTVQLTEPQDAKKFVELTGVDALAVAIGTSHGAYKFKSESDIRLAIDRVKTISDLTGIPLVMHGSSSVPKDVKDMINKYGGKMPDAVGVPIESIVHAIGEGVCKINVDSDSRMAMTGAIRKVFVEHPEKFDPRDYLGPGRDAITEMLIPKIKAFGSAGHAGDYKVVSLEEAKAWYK
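Giardia FBPA (40 nM reagent) was preincubated 10 min at RT with compound (up to 57.5 uM final), then substrate plus GAPDH/TPI/NAD/arsenate coupling system with diaphorase/resazurin was added; resorufin fluorescence (525/598 nm) was read after 20 min.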
Cycloheximide cs: Cycloheximide Counterscreen for Small Molecule Inhibitors of Shiga Toxin; cell reporter, cycloheximide protein synthesis inhibition counterscreen; max response, %; 12% of 300,000 active; AID 2314, 2010; in the data active = max response mostly above about 13%, no sharp cut-off; inactive = mostly below about 14%; note: read at 38.3 µM for the half of the compounds with a filed dose; 0% is about no effect
Shiga toxin inh: A qHTS for Small Molecule Inhibitors of Shiga Toxin | Vero cells, Shiga toxin protein synthesis inhibition reporter | 9.2% of 290,000 active | inhibition, % at 38.7 µM; in the data active = inhibition mostly above about 28%, no sharp cut-off; inactive = mostly below about 43%; note: 0% is about no effect
LmPK inh: qHTS Assay for Inhibitors of Leishmania Mexicana Pyruvate Kinase (LmPK); Q27686; purified LmPK, Kinase-Glo ATP luminescence, 1 h; Potency, µM (highest dose often 57.5 µM), without a hit: top-dose activity change, negative = inhibition, most hits filed as inhibitors; 0.37% of 290,000 active; AID 1721, 2009; note: potency is the fitted concentration of half-maximal effect; % is set by controls: 0 for no effect and ±100 for the full control effect
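Screened at intermediate enzyme activity to detect both inhibitors and activators: LmPK at 0.1 nM, with a 0.5 nM enzyme column as activation reference. PEP 0.5 mM, ADP 0.1 mM; ATP detected by luminescence after 1 h.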
The depositor's hits bear a star; u = inconclusive; x = no result shown; + = active, no number; [ ] = remark or other dose. Unless noted, calls come from the whole dose curve; as a rule, active = well fitted curve in the direction sought with a large enough effect; inconclusive = small, poorly fitted or top-dose-only effect, or another doubt; inactive = no such curve, though single readings can be large; an effect the other way counts as inactive or inconclusive.

SMILES	NS1 function inh	Giardia FBPA inh	Cycloheximide cs	Shiga toxin inh	LmPK inh
N#C/C(=C\c1ccc(N2CCOCC2)o1)c1ccccc1	14%	u	34*	31	2%
Cc1ccc(-c2noc(CNc3ccccc3)n2)cc1	-14%	-4%	37*	64*	3%
Cc1nn(Cc2cccc(C(=O)NN)c2)c(C)c1Cl	5%	-6%	-2	11	0%
Cc1ccc2ncnc(NCCC(=O)O)c2c1	-2%	-5%	-2	18	1%
Fc1ccc(NC(=S)Nc2ccc(Br)cc2)cc1	-50%	-8%	33*	5	1%
COc1cccc(-c2nc(CS(=O)(=O)CC(=O)Nc3ccc(C(C)=O)cc3)c(C)o2)c1	1%	x	-9	-13	-8%
CC(C)C(=O)Nc1ccc(-c2nc3ncccc3o2)cc1	-18%	0%	29*	41*	-8%
N#Cc1cnn(-c2ccccc2)c1N	1%	0%	-6	-8	0%
[N-]=[N+]=NC[C@@H]1O[C@@H](n2cnc3c(N)ncnc32)[C@@H]2O[C@@H]21	-3%	x	x	x	x
CC1(C(=O)N2CCN(c3ccccc3)CC2)CC1(Cl)Cl (configuration not stated)	1%	9%	-2	-25	4%
C=C(Cl)COc1ccc2c(CCCC)cc(=O)oc2c1	-74%	-1%	25*	64	-4%
O=C1CCC(C(=O)Nc2nnc(C3CC3)s2)=NN1	7%	u	-3	7	2%
O=C(Nc1ccc(OCC(=O)N2CCOCC2)cc1)c1ccccc1F	-6%	4%	21*	53	5%
CCOc1ccc(CNC(=O)CCC(=O)n2nc(C)c3ccccc32)cc1	-10%	x	-2	-2	9%
Cc1nc(N(CCO)C2CCCCC2)c2nnn(Cc3ccccc3)c2n1	-30%	-5%	3	10	-2%
N#CCCn1c(=O)c(-c2cccs2)nc2cnc(N3CCNCC3)nc21	x	-2%	x	x	x
CN(Cc1cccnc1)C(=O)c1ccc2nc(Cc3ccccc3F)oc2c1	-13%	-2%	43*	61*	-1%
O=C(Nc1ccc(O)cc1)c1ccc(C(=O)c2ccccc2)o1	-5%	-8%	23	55*	-1%
CSc1nc(C)cc(Oc2ccc(=O)[nH]n2)n1	x	0%	4	-11	0%
COC(=O)c1ccccc1NC(=O)CSc1nc(Nc2ccccc2)nc(N2CCOCC2)n1	u	x	4	14	0%
O=C(CNC(=O)c1ccccc1F)N/N=C/c1cccs1	1%	-8%	30*	53*	0%
CC(=O)N[C@H](C(=O)O)C(C)(C)SN=O	-7%	1%	x	x	x
OCCN(CCO)c1ccc(C(c2ccccc2Cl)c2ccc(N(CCO)CCO)cc2Cl)c(Cl)c1	u	-14%	1	-2	-2%
O=C(c1ccccc1)c1c(O)nc(-c2ccccc2)n(-c2ccccc2)c1=O	3%	1%	54*	78*	0%
COc1ccc(NC(=O)CSc2nc(N)c3cc4c(nc3n2)CCCC4)cc1	u	4%	47*	61*	-3%
SMILES	NS1 function inh	Giardia FBPA inh	Cycloheximide cs	Shiga toxin inh	LmPK inh
CC(C)CO/N=C1/C[C@@H](O)[C@@H](O)[C@@H]2[C@@H]3C(=O)N([C@@H](C)c4ccccc4)C(=O)[C@H]3CC[C@H]12	x	-4%[12.9 µM]	x	x	x
CCOC(=O)CSC1=NC(=O)/C(=C\c2ccc(Cl)cc2)S1	-186%	15%	34*	104*	-10%
O=C1CN(c2ccccc2)C(=S)N1C(=O)c1ccc(Br)cc1	-6%	-14%	43*	96*	6%
COc1cccc(CNn2c(-c3cccc(C)c3)nc3ccccc3c2=O)c1	-1%	-6%	19*	24	5%
CCOC(=O)c1ccc(NC(=S)NC(=O)C2CCCC2)cc1	-15%	x	27*	21	1%
O=C(Nc1ccc(NC(=O)C2CC2)cn1)c1ccccc1Cl	-3%	20%	33*	50*	-2%
C=CCc1cccc(/C=N/NC(=O)c2ccccc2OC)c1O	x	u	30*	135*	12%[11.5 µM]
O=C(/C=C/c1ccc(Cl)cc1)NC(=S)Nc1ccccc1C(=O)O	-41%	-8%	1	17	-7%
O=C(O)COCC(=O)N1CCCN(c2nccc(C(F)(F)F)n2)CC1	4%	1%	0	-9	-5%
Cc1cc(C(F)(F)F)c(C#N)c(SCC(=O)Nc2nc3cc(Br)ccc3s2)n1	10%	1%	39*	33*	2%
CC1CCN(C(=O)COC(=O)CCCN2C(=O)c3cccc4cccc(c34)C2=O)CC1	-18%	x	12	-3	-7%
Cc1ccccc1C(=O)NC1CCCCCCC1	0%	11%	34*	39*	0%
Nc1nc(COc2ccc(F)cc2)nc(N2CCCCC2)n1	x	-1%	19*	-10	2%
CCn1c(CC(=O)Nc2ccccc2C)nnc1SCC(=O)NC1CCCC1	-8%	1%	21*	19	2%
Cn1ccnc1C1CCCCN1C(=O)c1cc(COc2ccc(F)cc2F)on1 (configuration not stated)	-3%	1%	-1	-2	-3%
CCOC(=O)c1cc(-c2ccc(N)cc2)sc1N	-67%	-4%	54*	66*	5%
CCC(C)C(=O)OCC1(c2ccc(C)cc2OC(=O)C(C)C)CO1 (configuration not stated)	-6%	-2%	-5	-3	3%
Cc1cc(F)ccc1NC(=O)c1cnccn1	x	-9%	12	11	0%
CN(Cc1nc2ccccc2[nH]1)Cc1nc(CC2CC2)no1	0%	3%	16*	31	1%
Cc1cc(O)c(S(=O)(=O)c2ccccc2)c(C)c1NS(=O)(=O)c1ccccc1	8%	5%	0	-9	0%
O=S(=O)(Nc1ccc(S(=O)(=O)Nc2nccs2)cc1)c1ccc2c(c1)OCCO2	3%	-13%	-4	-23	1%
C/C(=N\NC(=O)c1nc2ccccn2c1C)c1ccc2c(c1)OCO2	21%	-3%	19*	42	-1%
c1ccc(-c2[nH]ncc2-c2ccnc3ccccc23)nc1	x	u	-6	-6	x
O=C(CSc1nccn1-c1ncc(C(F)(F)F)cc1Cl)c1ccc(Cl)cc1	0%	3%	47*	+	1%
O=C1c2ccccc2S(=O)(=O)N1CCOc1ccccc1	6%	0%	35*	56	-3%
COc1ccc2[nH]c(=O)c(CNc3ccccc3OC)cc2c1	u	u	11	5	3%
O=C(CCN1C(=O)C2C3CCC(C3)C2C1=O)Nc1cccc(Cl)c1 (configuration not stated)	-12%	4%	18	21	-3%
CC(=O)Nc1cccc(-c2nc3ccccc3o2)c1	-38%	22%	28*	40*	5%
COc1cc(OC)cc(C(=O)NC(=S)Nc2cccnc2)c1	2%	-31%	17	26	u
